Screen size: about 310,000 compounds; about 14,000 (4.5%) showed an effect of 50% or more. Effects have a minus sign here. The full list was thinned out, with strong results kept by preference.
The molecules below were run against human ether-à-go-go-related gene (hERG) potassium channel (human, UniProt Q12809) (assay: primary screen, population patch clamp on CHO cells stably expressing hERG; higher = less effect of the substance).
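Further: peak tail current of the secondary pulse compared with the same well before compound.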

Chain of human ether-à-go-go-related gene (hERG) potassium channel (Q12809 whole entry, looked up): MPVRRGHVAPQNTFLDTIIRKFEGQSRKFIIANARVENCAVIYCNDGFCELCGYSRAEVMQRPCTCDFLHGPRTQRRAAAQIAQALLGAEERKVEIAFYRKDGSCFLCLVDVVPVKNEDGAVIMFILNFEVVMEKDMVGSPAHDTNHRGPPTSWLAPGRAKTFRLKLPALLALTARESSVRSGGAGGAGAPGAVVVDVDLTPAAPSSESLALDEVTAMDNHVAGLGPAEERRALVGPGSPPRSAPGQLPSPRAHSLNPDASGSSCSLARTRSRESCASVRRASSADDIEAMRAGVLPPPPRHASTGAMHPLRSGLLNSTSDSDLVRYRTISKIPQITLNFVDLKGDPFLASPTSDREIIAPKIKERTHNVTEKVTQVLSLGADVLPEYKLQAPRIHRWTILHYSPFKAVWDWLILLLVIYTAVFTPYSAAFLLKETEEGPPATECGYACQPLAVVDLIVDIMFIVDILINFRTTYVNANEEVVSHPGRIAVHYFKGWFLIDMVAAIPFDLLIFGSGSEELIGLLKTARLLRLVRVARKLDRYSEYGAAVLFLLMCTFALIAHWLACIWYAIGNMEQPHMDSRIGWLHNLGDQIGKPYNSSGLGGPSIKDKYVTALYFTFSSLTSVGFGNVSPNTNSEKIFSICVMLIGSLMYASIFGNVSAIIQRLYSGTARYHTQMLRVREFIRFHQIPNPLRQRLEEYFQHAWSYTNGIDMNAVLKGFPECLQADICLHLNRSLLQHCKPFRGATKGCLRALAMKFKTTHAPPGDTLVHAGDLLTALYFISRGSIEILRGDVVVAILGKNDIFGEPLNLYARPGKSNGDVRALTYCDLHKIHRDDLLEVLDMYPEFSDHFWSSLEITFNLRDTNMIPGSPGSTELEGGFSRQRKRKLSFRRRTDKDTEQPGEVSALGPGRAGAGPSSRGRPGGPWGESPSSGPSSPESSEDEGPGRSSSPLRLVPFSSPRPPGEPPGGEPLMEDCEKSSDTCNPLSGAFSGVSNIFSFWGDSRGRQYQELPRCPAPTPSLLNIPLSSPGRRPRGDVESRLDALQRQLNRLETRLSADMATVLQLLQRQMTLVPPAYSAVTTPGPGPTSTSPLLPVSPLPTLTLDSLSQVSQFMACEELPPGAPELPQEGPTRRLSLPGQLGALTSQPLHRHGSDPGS

Compound	hERG current change (%, negative = inhibition) at 10uM [%]
COc1ccc(NC(=O)Cc2ccccc2)cc1	4.36
Cn1cccc1-c1nc2ccc([N+](=O)[O-])cc2[nH]1	4.4
O=C(COC(=O)CCc1nc2ccccc2s1)NC(=O)NCc1ccco1	-11.4
O=C(CSc1nc2ccccc2c(=O)n1Cc1ccc(C(=O)NC2CC2)cc1)NCc1ccco1	-51.5
O=C1CC(c2ccco2)CC(O)=C1C=NCCN1CCNCC1 (stereo not shown)	2.1
C=CCc1cc(OC)ccc1OCCN1CC(C)OC(C)C1.O=C(O)C(=O)O (stereo not shown)	-9.85
Cc1c([C@H]2[C@@H](CC#N)C2(C)C)c2ccccc2n1C	-10.4
COc1ccc(S(=O)(=O)N2CCN(c3ccc4nnc(-c5ccc(F)cc5)n4n3)CC2)cc1	-19.4
CC(NC(=O)c1ccc(C#N)cc1)C1CC2CCC1C2 (stereo not shown)	-58.8
COc1ccc(CNC/C=C/c2ccccc2)cc1.Cl	-42.2
Cc1ccc(Sc2ncccc2COC(=O)NC(C)C)cc1	4.99
COc1ccc(NC(C)=O)cc1S(=O)(=O)NC(C)c1ccc(-n2ccnc2)cc1 (stereo not shown)	-3.74
Cc1cccn2c(Nc3ccccc3)c(-c3ccccn3)nc12	1.81
CCOC(=O)c1sc(N(Cc2ccccc2)C(=O)COC(=O)c2cnccn2)nc1C	0.26
CCN(CC)c1ccc(/C=N/NC(=O)CNC(=O)c2ccc3c(c2)OCCO3)cc1	-5.14
CCN(CC)CCCn1c(=S)[nH]c2ccccc2c1=O	-25.7
CCOC(=O)N1CCN(C(=O)c2cc3cc(Br)ccc3oc2=O)CC1	-17.7
COc1ccccc1NC(=O)/C(=N/OCc1ccc(C#N)cc1)C(C)=O	-18.2
Cc1c(CN2CCC(CO)(CCOc3ccccc3)CC2)[nH]c2ccc(Cl)cc12	-71
COC(=O)c1cc(NC(=O)c2c(C)noc2C)ccc1N1CCOCC1	17.6
O=C(c1ccc([N+](=O)[O-])o1)N1CCN(c2nc3ccc(F)cc3s2)CC1	-23.7
O=C(Nc1ccccc1)c1c(O)[nH]c(=O)[nH]c1=O	8.67

Compound	hERG current change (%, negative = inhibition) at 10uM [%]
Cc1cc(-c2nnc(CSc3nnc(NC(=O)c4ccc(C(C)(C)C)cc4)s3)o2)ccc1[N+](=O)[O-]	4.92
O=C(CN(c1cccc([N+](=O)[O-])c1)S(=O)(=O)c1ccccc1)NCc1ccccc1	-68.5
COc1c2c(nc3occc13)C(CC=C(C)C)(OC)C(O)CC2 (stereo not shown)	5.5
O=C(Cc1ccccc1F)OCN1C(=O)c2ccccc2C1=O	21.5
O=[N+]([O-])c1ccc(N2CCN(c3ccccc3Cl)CC2)cn1	-34.3
CCOC(=O)C1(CCCc2ccccc2)CCN(C(=O)CCCn2cncn2)CC1	-44.1
Cc1cc(S(=O)(=O)NCCc2ccccc2)ccc1-n1cnnn1	-17.1
CS(=O)(=O)N1CCc2cc(NC(=O)c3ccc(Cl)cc3Cl)ccc21	1.5
CCCCn1c(N)c(N(CCOC)C(=O)c2nn(CC)c(=O)c3ccccc23)c(=O)[nH]c1=O	6.82
CC(C(N)=O)N1CC(c2ccccc2)CC1=O (stereo not shown)	-4.86
CCCn1c(SCC(=O)NC2CC2)nnc1-c1ccccn1	-2.29
Cc1ccc(S(=O)(=O)NCCC(=O)NCC(c2ccc(F)cc2)N2CCOCC2)cc1 (stereo not shown)	-5.84
Cc1ccccc1CN1CCN(CC(=O)NCCCN2CCN(c3ccc(F)cc3)CC2)C1=O	-71.2
O=C(COC(=O)/C=C/c1cccs1)NC(c1ccccc1)c1ccccc1	-2.53
CC(=O)Nc1ccccc1-c1nc2ccc(C(=O)N3CCN(c4cc(C)ccc4C)CC3)cc2[nH]c1=O	-23.5
OCCC1CN(Cc2cc(F)ccc2F)CCN1CCCc1ccccc1 (stereo not shown)	-70.3
CCOCCCNC(=S)Nc1ccc2nc(N3CCN(CC)CC3)cc(C)c2c1	4.36
COc1ccccc1Nc1nc(N)nc(CN2CCCCC2)n1	-54.9
O=C(NCC(=O)N1CC=C(c2ccccc2)CC1)c1ccco1	-78.4
C=CC#CC1(O)CC(C)[N+](C)(C)CC1C.[I-] (stereo not shown)	17.4
COC(=O)c1ccccc1NC=C1C(=O)OC2(CCCCC2)OC1=O	-1.07
COc1ccc([C@H]2[C@@H](C#N)[C@H](C#N)N3CCCN23)cc1	14.2

Compound	hERG current change (%, negative = inhibition) at 10uM [%]
Cc1cc(CN2CCCC(CO)(Cc3cccc(Cl)c3)C2)n[nH]1 (stereo not shown)	-43.2
O=C(NCCc1csc(-c2cccnc2)n1)c1cccc(Cl)c1	-17.7
C/C(=N\Nc1nncc2ccccc12)c1ccc(OCC(=O)N(C)C)cc1	8.27
CCOC(=O)C1CCN(CC(O)COC(CC)c2ccccc2)CC1.Cl (stereo not shown)	-63.7
COc1ccc(C2C(C(=O)N3CCC4(CC3)OCCO4)CC(=O)N2c2ccc(OC)cc2)cc1 (stereo not shown)	-6.88
O=C(O)CCCN1C(=O)/C(=C\C(Cl)=C\c2ccccc2)SC1=S	13.6
O=C(NCc1ccc2c(c1)OCO2)c1cc2ccccc2oc1=O	12
CN(Cc1ccccc1)S(=O)(=O)c1ccc(Cl)c(C(=O)NCc2cccnc2)c1	-32.8
CCn1c(=O)c(C(=O)NCCc2ccccc2)c(O)c2ccccc21	19.7
CS(=O)(=O)N1CCN(c2nc3ccc(Cl)cc3s2)CC1	5.72
Cc1ccc2c(CN3CCCCC3)cc(=O)oc2c1C	-1.49
CC(C)C(=O)NC(=S)Nc1ccccc1C(F)(F)F	10.4
CCN(CC)S(=O)(=O)c1ccc(C(=O)NC2CN3CCC2CC3)cc1 (stereo not shown)	25.6
Br.CCCCCCCCn1ccc(=N)cc1	-27
COC(=O)C(NC(=O)c1ccco1)(Nc1nc(C2CC2)cs1)C(F)(F)F (stereo not shown)	11.7
Cc1cccc(-c2nc(CN3CCN(Cc4cccc(F)c4)CC3)c(C)o2)c1	-47
CC(C)CN1CCN(Cc2ccc(C(F)(F)F)cc2)CC1CCO (stereo not shown)	-56.6
COC(=O)c1cc(Nc2cc(C)c3ccc(O)cc3n2)cc(C(=O)OC)c1	6.58
COc1ccc2[nH]c3c(c2c1)CCN1C(=O)N([C@@H](C)C(=O)NCc2ccccc2OC)C(=O)[C@]31C	-17.2
CCOC(=O)C1(CCc2ccccc2)CCN(Cc2cnc(N(C)C)s2)CC1	-83
CNC(=O)c1c(N)sc2c1CCCCC2	-3.16
O=C1C2ON(c3ccccc3)C(c3cccnc3)C2C(=O)N1c1ccc(Cl)c(Cl)c1 (stereo not shown)	10.5

Compound	hERG current change (%, negative = inhibition) at 10uM [%]
COc1cccc(N/C(SCc2cccc([N+](=O)[O-])c2)=C(/C#N)C(N)=O)c1	-19.9
O=S(=O)(NCC1CCCO1)c1cccc(S(=O)(=O)N2CCCC2)c1 (stereo not shown)	-14
Cc1cccc(CN2CCN(Cc3cccc(-n4cccn4)c3)CC2CCO)n1 (stereo not shown)	-45.7
CCc1c(C)nc(N)nc1N1N=C1SC(C(C)=O)C(C)=O	27.8
CN(C1CCS(=O)(=O)C1)S(=O)(=O)c1cccs1 (stereo not shown)	-51.6
N#C/C(=C/c1ccc2c(c1)OCO2)C(=O)Nc1ccc(O)cc1	-0.516
N#Cc1ccc(NC(=O)c2cc(S(=O)(=O)N3CCOCC3)ccc2N2CCCC2)cc1	-80.4
O=C(c1ccc(OC2CCN(Cc3ccccc3O)CC2)cc1)N1CCCCC1	3.29
Cl.O=C1c2cccc3cccc(c23)C(=O)N1CC1CCN(CC(O)COCc2ccc3c(c2)OCO3)CC1 (stereo not shown)	-75.3
O=C(Nc1ccc(-c2ccccc2)cc1)c1ccc2c(c1)S(=O)(=O)c1ccccc1C2=O	7.7
COc1ccc(C(=O)Nc2ccc(Cl)cn2)cc1S(=O)(=O)N1CCCC1	-48
O=C(c1ccc(-n2cncn2)c([N+](=O)[O-])c1)N1CCN(S(=O)(=O)c2ccccc2Br)CC1	-70.3
COc1ccc(C(C(=O)Nc2ccc(F)cc2)N(C(=O)Cn2nnc3ccccc32)C2CC2)cc1 (stereo not shown)	-45.6
COc1ccc(-c2cc(C(=O)N3CCCC3)c3ccccc3n2)cc1OC	5.86
COc1ccc(C(=O)NC2CC2)cc1OC1CCN(Cc2ccc(Cl)cc2)CC1	-78.8
COc1cccc(C(c2nnnn2Cc2ccccc2)N2CCN(C3CCCC3)CC2)c1OC.Cl (stereo not shown)	-32
CCc1nnc(NC(=O)CN2C(=O)NC3(CC(C)CC(C)(C)C3)C2=O)s1 (stereo not shown)	7.29
O=C(NCC1(N2CCCCC2)CCCCC1)c1ccc(NS(=O)(=O)c2ccccc2)cc1	-44.1
NC(=O)c1cc([N+](=O)[O-])cc2c1C=Cc1ccccc1O2	2.92
COc1cc(NC(=O)c2ccc(Cl)cc2)c(Cl)cc1NC(=O)c1cccnc1	1.74
CCOC(=O)C(C)On1c(-c2ccc(Cl)cc2)nc2ccc([N+](=O)[O-])cc21 (stereo not shown)	-20.4
Cc1nn(-c2ccccc2)c(N2CCCCC2)c1/C=N/NC(=O)c1ccncc1	7.3

Source: article PMC4336329 (PLoS ONE, 2015)
